Source: PubChem (several laboratories)
The list is not random: actives were taken first. Their share in the collection is about 2.3%.
ADAM17 inh = inhibitors of human ADAM17. P78536. recombinant ADAM17, EDANS/DABCYL FRET peptide cleavage. inhibition, % at 6.95 µM. actives 0.83% (n = 370,000). AID 720648;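 active = inhibition above the mean of compounds lying between control limits plus 3 SD, set per campaign, cut at about 8.5% in these data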;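 note: 0% = DMSO-only wells as the low control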
KLK7 zymogen act = activators of human kallikrein-7 zymogen; P49862; purified proKLK7, EDANS-DABCYL substrate fluorescence; 100% is mature enzyme control, 0% vehicle; activation, % at 7 µM; actives 0.9% (n = 370,000);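 active = activation above the mean of all tested compounds plus 3 SD, computed per campaign excluding outliers beyond control limits, cut at about 13% in these data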
ADAM10 inh = inhibitors of human ADAM10 | actives 0.62% (n = 370,000) | AID 720582 | recombinant ADAM10, EDANS/DABCYL FRET peptide cleavage, 3 h | O14672 | inhibition, % at 7 µM;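 active = inhibition above a per-campaign cutoff equal to the mean of compounds falling between control-based bounds plus 3 SD, cut at about 20% in these data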;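 note: 0% = DMSO wells while the 100% control is not disclosed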
Target sequence (O14672 214-748 limits assumed): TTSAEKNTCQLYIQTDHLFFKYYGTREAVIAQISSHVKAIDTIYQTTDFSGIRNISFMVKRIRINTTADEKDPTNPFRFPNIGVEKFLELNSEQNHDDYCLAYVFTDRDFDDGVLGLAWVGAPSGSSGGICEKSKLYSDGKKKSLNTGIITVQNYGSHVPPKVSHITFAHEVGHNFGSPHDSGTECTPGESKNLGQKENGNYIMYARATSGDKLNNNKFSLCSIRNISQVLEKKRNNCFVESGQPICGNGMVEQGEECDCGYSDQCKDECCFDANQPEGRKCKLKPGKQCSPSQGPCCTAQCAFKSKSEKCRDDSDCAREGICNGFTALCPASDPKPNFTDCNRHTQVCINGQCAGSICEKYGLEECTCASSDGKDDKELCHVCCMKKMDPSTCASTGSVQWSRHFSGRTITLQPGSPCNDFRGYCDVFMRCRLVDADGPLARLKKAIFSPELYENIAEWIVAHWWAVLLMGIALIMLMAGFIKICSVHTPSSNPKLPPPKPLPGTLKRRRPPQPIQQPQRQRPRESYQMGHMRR
V-ATPase pH = regulators of yeast V-ATPase proton transport | S. cerevisiae, pHLuorin cytosolic pH fluorescence | response, % at 10 µM | actives 0.37% (n = 350,000) | AID 504577; in the data active = response mostly above about 7.3%, no sharp cut-off; inactive = mostly below about 5.4%; note: actives read high
VATPase regulator = regulators of yeast V-ATPase proton transport; shares compounds with V-ATPase pH; S. cerevisiae pHLuorin cytosolic pH; response, % at 10 µM; actives 2% (n = 980); AID 602197; in the data active = response above about 24%;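 note: plate controls were vehicle wells for no effect and positive control wells for full effect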
* marks the source's active call; other numbers are inactive results; i = inactive; . = no result given.

SMILES	ADAM17 inh	KLK7 zymogen act	ADAM10 inh	V-ATPase pH	VATPase regulator
Cc1ccc(OCc2cc(C(=O)NCC(C)(C)N3CCOCC3)no2)cc1C	-1.3	0.0	-8.2	8.2*	-7.1
O=C(OC12CCCN(C1)/C(=C/c1cccc(Cl)c1)C2)C1CCCCC1 (stereo unspecified)	-2.1	-0.1	-9.5	.	.
CCN(CC)C(=O)CC[C@@H]1CC[C@]2(CCCN(Cc3cccs3)C2)O1	2.8	-0.1	3.2	.	.
Cc1cccc(C(=O)Nc2ccnc(-c3ccncc3)n2)c1	-2.5	-0.1	2.5	8.5*	0.4
C=CCNC(=O)CN(C(=O)Cc1cccc(OC(F)(F)F)c1)c1cccc(Br)c1	2.5	-0.3	9.1	.	.
Cc1ccc(S(=O)(=O)N2CCN(C(=O)COC(=O)CCOc3ccccc3C)CC2)cc1	0.4	-0.2	3.0	11.8*	2.5
Cc1cccc(C)c1NC(=O)CNC(=O)c1ccccc1	0.9	-0.6	10.1	-3.5	.
CC(C)Oc1cc(NC(=O)CS(=O)CC(=O)N(C)C)c(Cl)cc1Cl (stereo unspecified)	-0.5	0.2	-3.9	1.7	.
CCCCNC(=O)C[C@@H]1C(=O)N(CCc2ccc(Cl)cc2)/C2=C/CCCCC[C@@]21C(=O)OCC	4.5	0.1	9.2	.	.
CC(C)C[C@H]1COc2cccc(NCCO)c2S(=O)(=O)N1	-1.3	-0.1	-13.6	.	.
O=C(CSc1nc2ccccc2nc1N1CCOCC1)N1CCN(c2cccc(C(F)(F)F)c2)CC1	3.5	-0.6	-0.2	.	.
Cc1cc(NC(=O)CS(=O)(=O)c2cn(Cc3ccccc3Cl)c3ccccc23)no1	2.5	0.2	2.2	3.1	.
O=C(NCc1cccnc1)C1CC(c2cccc(Br)c2)=NO1 (stereo unspecified)	-2.9	-0.1	-1.7	2.8	.
COC(=O)c1cn(NC(=O)Cc2ccccc2OC)c(=O)c2ccccc12	-0.1	-1.7	-0.5	1.4	.
O=C(Nc1nnc(-c2ccccc2Cl)o1)c1ccco1	-4.5	0.6	-2.3	11.3*	0.6
CCN(CC)c1ccc(S(=O)(=O)N2CCCCC2)cc1NC(=O)CSCc1c(C)noc1C	1.9	-0.1	-6.8	10.2*	-3.5
COc1cccc2sc3ccc(NCCC4CCCN4C)cc3c(=O)c12 (stereo unspecified)	-4.0	-0.5	-17.0	-4.0	.
CN1CCCN(c2cc(-c3ccc4ccccc4c3)nc3ccnn23)CC1	-47.7	-0.2	-218.2	.	.
CSC1=C(C#N)C(c2ccc(Cl)cc2)C2=C(CC(C)(C)CC2=O)N1 (stereo unspecified)	-7.0	1.5	-30.9	3.4	.
Cc1ccccc1NC(=O)[C@@H]1CC(=O)O[C@@H]1c1ccccc1	0.0	0.4	-7.4	.	.
CNc1cncc(-c2cccc(C(C)=O)c2)n1	-6.0	-0.4	-19.5	.	.
O=c1cc(CCl)nc2sc3ccccc3n12	-4.9	0.6	-15.1	12.6*	0.9
CCC[C@H]1[C@@H](N(C)CC2CCCCC2)CC[C@@]23CCCN2C(=O)CCC[C@@H]13	-0.9	.	1.8	.	.
C[C@H](CO)N1C[C@H](C)[C@@H](CN(C)S(=O)(=O)c2ccc(F)cc2)Oc2c(NC(=O)NC3CCCCC3)cccc2C1=O	-0.6	0.8	-1.1	12.9*	-0.3
CCc1c(C#N)c(=O)[nH]c(=O)n1-c1ccccc1	-2.6	-0.2	0.7	10.0*	-1.4
SMILES	ADAM17 inh	KLK7 zymogen act	ADAM10 inh	V-ATPase pH	VATPase regulator
CC(C)(C)C(=O)Nc1ccc(S(=O)(=O)N2CCCC2)cc1	-3.1	0.6	-6.8	8.5*	0.2
COc1cccc(C2C(C#N)=C(N)N(N(C)C)C3=C2C(=O)CC(C)(C)C3)c1 (stereo unspecified)	-5.2	0.0	8.4	2.2	.
COC(=O)[C@]12C[C@H](CC(=O)NCCc3ccccc3OC)C(=O)N(Cc3ccco3)C1=C[C@H](C1CCCC1)O[C@@H]2C	2.1	0.4	5.6	.	.
CC(C)(C)OC(=O)NCc1cc2c(cc1/C=C/S(=O)(=O)NC1CCCC1)OCO2	-20.9	-12.7	-77.3	.	.
CN(C)CCC(=O)c1ccc(F)cc1	2.3	0.6	2.0	1.0	10.9
O=C(Nc1cccc(C(F)(F)F)c1)c1cccnc1N1CCN(c2ccccc2)CC1	5.4	-0.2	9.8	12.3*	-2.3
COc1ccc(Nc2ncnc3c2cnn3-c2ccccc2)cc1OC	-2.3	-1.0	1.8	11.0*	5.1
O=C(CCNC(=O)c1ccccc1)NNC(=O)COc1ccccc1Cl	-5.5	0.2	-0.3	8.2*	-0.1
O=S(N1CCCCC1)C12CC3CC(CC(C3)C1)C2 (stereo unspecified)	0.4	-0.2	-2.4	14.5*	1.6
O=C(Nc1ccccc1)OCCN1C(=O)CCC12CCC(c1ccc(Cl)cc1)CC2 (stereo unspecified)	2.0	-0.5	-0.8	.	.
C[C@@H]1CCCCO[C@H](CN(C)Cc2ccncc2)[C@@H](C)CN([C@H](C)CO)C(=O)c2cc(N(C)C)ccc2O1	-4.1	1.0	-19.5	.	.
CC(C)(C)OC(=O)NCc1cc(F)ccc1/C=C/S(=O)(=O)NCc1ccc(F)cc1	3.7	0.3	14.3	.	.
CCOC(=O)c1c(C)[nH]c(C(=O)COC(=O)c2cnc(C)cn2)c1C	-3.2	0.0	-0.9	11.2*	1.7
COc1ccc(C(=O)Oc2ccc3oc(=O)sc3c2)cc1	6.6	0.1	11.9	0.1	.
CC1CCC2(CC1)CCN(CCCOC(=O)Nc1cccc(F)c1)C2=O (stereo unspecified)	2.1	0.3	1.7	.	.
COc1cccc(N(C)C(=O)[C@@H](C2CC2)[C@@H](O)c2ccc(Cl)cc2)c1	1.3	0.5	1.6	.	.
CC1CCCN(CCC(=O)c2ccc(Br)cc2)C1 (stereo unspecified)	-5.1	-0.4	-4.6	8.8*	15.9
Cc1cc(=O)oc2cc(OCC(=O)NC3CC(C)(C)NC(C)(C)C3)ccc12	-18.0	-0.5	-55.8	10.9*	-0.5
COc1ccc(-c2c(C)n([O-])c3c([n+]2=O)CCCC3)cc1	-2.4	-0.1	-10.4	10.2*	7.9
COc1ccc(NC(=O)/C(C#N)=C\c2ccc(Br)o2)cc1	-4.7	0.5	-9.6	-2.8	.
O=C(C1CCN(c2nc(-c3ccccc3)nc3c2CCC3)CC1)N1CCC(O)CC1	-3.3	-0.1	-7.1	11.3*	-0.8
CNc1cncc(-c2cc(C)c(O)c(C)c2)n1	-46.8	1.8	-186.3	.	.
O=C1C2CCCCN2C(=O)N1CCN1CCN(c2cccc(Cl)c2)CC1 (stereo unspecified)	2.2	-0.2	0.7	6.3*	0.7
O=C(CSC1=NCCS1)Nc1ccc(F)cc1	0.6	0.1	-2.1	0.3	-1.2
Cc1c(C)n2c3c(cccc13)CC2	1.6	0.1	1.7	6.0*	0.9
N=c1c(C(=O)NCC2CCCO2)cc2c(=O)n3ccccc3nc2n1Cc1ccc(Cl)cc1 (stereo unspecified)	i	-5.3	i	-1.3	.
